Results taken from PubChem BioAssay AID1159580 (chemical genetic matrix, 2015).
Hit rate of the full screen: of about 5,500 compounds, about 2,000 (36%) were called active. Inconclusive results (about 18%) are left out. No stated cut-off is given here; in the data, active means normalized growth mostly below about 0.91 (no sharp cut-off); inconclusive means no clear call, values can overlap the other calls; inactive means mostly above about 0.92. Some of the results follow.

Test: chemical genetic growth profiling, strain panel (AID 1159580);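 further: tested at 20 µM; growth read once vehicle control cultures reached saturation at 30 °C; 1 = growth at the plate median or of vehicle wells; lower values mean less growth of the strain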
Conditions: growth OD

Measured: normalized growth

CCCCCN=C(N)N/N=C\c1c[nH]c2ccc(OC)cc12
inactive: S. cerevisiae deletion strains, locus YJR043C, strain POL32, active compounds read low 0.989 | S. cerevisiae deletion strains, locus YJR075W, strain HOC1, active compounds read low 0.996 | S. cerevisiae deletion strains, locus YKL009W, strain mrt4, active compounds read low 0.974 | S. cerevisiae deletion strains, locus YKL068W, active compounds read low 0.993 | S. cerevisiae deletion strains, locus YKL085W, strain MDH1 (second series), active compounds read low 0.956 | S. cerevisiae deletion strains, locus YKL085W, strain MDH1, active compounds read low 0.956 | S. cerevisiae deletion strains, locus YKL160W, strain elf1, active compounds read low 1.01 | S. cerevisiae deletion strains, locus YKL190W, strain CNB1, active compounds read low 1.01 | S. cerevisiae deletion strains, locus YKR001C, strain vps1, active compounds read low 1.03 | S. cerevisiae deletion strains, locus YKR026C, strain gcn3, active compounds read low 1.01 | S. cerevisiae deletion strains, locus YKR091W, strain srl3, active compounds read low 0.992 | S. cerevisiae deletion strains, locus YLL001W, strain dnm1, active compounds read low 1.01 | S. cerevisiae deletion strains, locus YLL026W, active compounds read low 1.01 | S. cerevisiae deletion strains, locus YLL041C, strain sdh2, active compounds read low 1 | S. cerevisiae deletion strains, locus YLR027C, strain aat2, active compounds read low 1 | S. cerevisiae deletion strains, locus YLR039C, strain RIC1, active compounds read low 1.08 | S. cerevisiae deletion strains, locus YLR058C, strain SHM2, active compounds read low 0.99 | S. cerevisiae deletion strains, locus YLR102C, strain apc9, active compounds read low 1.02 | S. cerevisiae deletion strains, locus YLR221C, strain rsa3, active compounds read low 0.986 | S. cerevisiae deletion strains, locus YLR258W, strain gsy2, active compounds read low 0.995 | S. cerevisiae deletion strains, locus YLR262C, strain YPT6 (second series), active compounds read low 1.04 | S. cerevisiae deletion strains, locus YLR262C, strain YPT6, active compounds read low 1.01 | S. cerevisiae deletion strains, locus YLR268W, strain sec22, active compounds read low 0.998 | S. cerevisiae deletion strains, locus YLR320W, strain mms22, active compounds read low 0.98 | S. cerevisiae deletion strains, locus YLR330W, strain CHS5, active compounds read low 1.01 | S. cerevisiae deletion strains, locus YLR342W, strain FKS1 (second series), active compounds read low 0.989 | S. cerevisiae deletion strains, locus YLR342W, strain FKS1, active compounds read low 1.01 | S. cerevisiae deletion strains, locus YLR357W, strain rsc2, active compounds read low 0.975 | S. cerevisiae deletion strains, locus YLR370C, strain arc18, active compounds read low 1 | S. cerevisiae deletion strains, locus YLR371W, strain rom2, active compounds read low 1.03 | S. cerevisiae deletion strains, locus YLR384C, strain iki3, active compounds read low 1.02 | S. cerevisiae deletion strains, locus YLR418C, strain cdc73, active compounds read low 0.993 | S. cerevisiae deletion strains, locus YML016C, strain PPZ1, active compounds read low 1 | S. cerevisiae deletion strains, locus YML032C, strain rad52, active compounds read low 1.02 | S. cerevisiae deletion strains, locus YML120C, strain ndi1, active compounds read low 1.01 | S. cerevisiae deletion strains, locus YML124C, strain tub3, active compounds read low 1.02 | S. cerevisiae deletion strains, locus YMR058W, strain fet3, active compounds read low 1.01 | S. cerevisiae deletion strains, locus YMR078C, strain ctf18, active compounds read low 1.03 | S. cerevisiae deletion strains, locus YMR125W, strain sto1, active compounds read low 0.979 | S. cerevisiae deletion strains, locus YMR129W, active compounds read low 1.01 | S. cerevisiae deletion strains, locus YMR205C, strain PFK2, active compounds read low 0.994 | S. cerevisiae deletion strains, locus YMR223W, strain ubp8, active compounds read low 1.01 | S. cerevisiae deletion strains, locus YMR231W, strain pep5, active compounds read low 1.02 | S. cerevisiae deletion strains, locus YMR263W, strain SAP30, active compounds read low 1.01 | S. cerevisiae deletion strains, locus YMR307W, strain GAS1, active compounds read low 0.973 | S. cerevisiae deletion strains, locus YNL067W, strain RPL9B, active compounds read low 0.998 | S. cerevisiae deletion strains, locus YNL071W, strain lat1, active compounds read low 1 | S. cerevisiae deletion strains, locus YNL128W, strain TEP1, active compounds read low 0.995 | S. cerevisiae deletion strains, locus YNL153C, strain GIM3, active compounds read low 1 | S. cerevisiae deletion strains, locus YNL209W, strain ssb2, active compounds read low 1 | S. cerevisiae deletion strains, locus YNL233W, strain BNI4, active compounds read low 0.985 | S. cerevisiae deletion strains, locus YNL248C, strain rpa49, active compounds read low 0.991 | S. cerevisiae deletion strains, locus YNL250W, strain rad50, active compounds read low 1.02 | S. cerevisiae deletion strains, locus YNL271C, strain bni1, active compounds read low 1.02 | S. cerevisiae deletion strains, locus YNL298W, strain CLA4, active compounds read low 1.02 | S. cerevisiae deletion strains, locus YNL307C, strain MCK1, active compounds read low 1.04 | S. cerevisiae deletion strains, locus YNL322C, strain KRE1 (second series), active compounds read low 1.02 | S. cerevisiae deletion strains, locus YNL322C, strain KRE1, active compounds read low 1 | S. cerevisiae deletion strains, locus YNR049C, strain mso1, active compounds read low 1.01 | S. cerevisiae deletion strains, locus YNR052C, strain pop2, active compounds read low 1.03 | S. cerevisiae deletion strains, locus YOL006C, strain TOP1, active compounds read low 0.995 | S. cerevisiae deletion strains, locus YOL012C, strain htz1 1.66 | S. cerevisiae deletion strains, locus YOL147C, strain pex11, active compounds read low 1.03 | S. cerevisiae deletion strains, locus YOR001W, strain rrp6, active compounds read low 0.995 | S. cerevisiae deletion strains, locus YOR061W, strain CKA2, active compounds read low 0.995 | S. cerevisiae deletion strains, locus YOR069W, strain VPS5, active compounds read low 1.01 | S. cerevisiae deletion strains, locus YOR070C, strain gyp1, active compounds read low 1 | S. cerevisiae deletion strains, locus YOR080W, strain dia2, active compounds read low 1 | S. cerevisiae deletion strains, locus YOR083W, strain WHI5, active compounds read low 0.991 | S. cerevisiae deletion strains, locus YOR106W, strain vam3, active compounds read low 0.995 | S. cerevisiae deletion strains, locus YOR136W, strain idh2, active compounds read low 1.03 | S. cerevisiae deletion strains, locus YOR144C, strain elg1, active compounds read low 1.01 | S. cerevisiae deletion strains, locus YOR184W, strain ser1, active compounds read low 1.02 | S. cerevisiae deletion strains, locus YOR265W, strain rbl2, active compounds read low 1.01 | S. cerevisiae deletion strains, locus YOR270C, strain vph1, active compounds read low 1.05 | S. cerevisiae deletion strains, locus YOR290C, strain snf2, active compounds read low 0.984 | S. cerevisiae deletion strains, locus YOR316C, strain cot1, active compounds read low 1.02 | S. cerevisiae deletion strains, locus YPL051W, strain arl3, active compounds read low 1 | S. cerevisiae deletion strains, locus YPL055C, strain LGE1, active compounds read low 0.993 | S. cerevisiae deletion strains, locus YPL078C, strain atp4, active compounds read low 1.03 | S. cerevisiae deletion strains, locus YPL106C, strain sse1, active compounds read low 1.01 | S. cerevisiae deletion strains, locus YPL240C, strain hsp82, active compounds read low 1 | S. cerevisiae deletion strains, locus YPL241C, strain CIN2, active compounds read low 1.05 | S. cerevisiae deletion strains, locus YPR119W, strain clb2, active compounds read low 1.02 | S. cerevisiae deletion strains, locus YPR141C, strain kar3, active compounds read low 1.02 | S. cerevisiae deletion strains, locus YPR163C, strain tif3, active compounds read low 1.02 | S. cerevisiae deletion strains, locus YPR167C, strain met16, active compounds read low 1.02 | S. cerevisiae deletion strains, strain wtn01, active compounds read low 1.01 | S. cerevisiae strains, strain wild type, active compounds read low 1
